For 101 molecules, INHIBITION results are on record in ChEMBL document CHEMBL4513216, “Probing the Open Global Health Chemical Diversity Library for Multistage-Active Starting Points for Next-Generation Antimalarials” (ACS Infect Dis, 2020).

SMILES strings stand for the structures. The whole screen tested about 69,000 compounds, of which about 8,600 (12%) showed an effect of 50% or more. Only a selection was taken, and strong results are over-represented in it overall.

The test system of this experiment is Plasmodium berghei. The experiment in a line: Screen against P. berghei liver stage (PbLuc), transformed with Luciferase, at 10uM. In kind it is functional, HepG2. Particulars: tested at 10 uM.
Consider `CCN(CC)Cc1cn2c(n1)CN(C(=O)c1cnccn1)CC2`, for which the INHIBITION was determined as 37%. To `CNS(=O)(=O)c1ccc(CNC(=O)c2c(C)oc(C)c2C)cc1` belongs -6.14%; to `CCSCc1ccc(C(=O)N2CCCN(CC(N)=O)CC2)cc1`, -40.5%. For `CC(=O)Nc1ncc(S(=O)(=O)Nc2cccc(O)c2)s1`, the INHIBITION stood at 13.5%. To `CC(C)(C)CN1Cc2cc3c(cc2NCCC1=O)OCO3` belongs 52.5%; to `CC(=O)Nc1ccc2c(c1)CN(C(=O)c1ccco1)CC2`, 55.7%; to `O=c1occ(CN2CCCCCC2)c(O)c1CN1CCCCCC1`, 25.8%. Regarding `O=C(CC1CC1)N[C@@H]1CN(Cc2ccco2)C[C@@H]2CCCO[C@@H]21`, the INHIBITION was -2.17%. As for `Cc1cnn(C2CCCN(C(=O)c3ccc(NC4CC4)nc3)C2)c1` (stereo unspecified), the INHIBITION is on record as -22.9%. To `CNc1cncc(C2CCCN2Cc2ccnc(C)n2)n1` (stereo unspecified) belongs 48.6%; to `c1ccc2nc(NCC3(N4CCOCC4)CCSC3)cnc2c1` (stereo unspecified), 46.6%; to `CN(C)C1COC2(CCN(S(=O)(=O)c3ccc(F)cc3)CC2)C1` (stereo unspecified), 57.5%. Consider `CNC(=O)CN1CCO[C@H]2CN(CC3CCOC3)C[C@H]21` (stereo partly specified), for which the INHIBITION is recorded as 8.85%. As to `O=C(O)c1c[nH]c2cc(NS(=O)(=O)c3ccc(Cl)cc3F)ccc12`, the INHIBITION is recorded as -2.19%. To `CC(C(=O)NCc1cccs1)N1CCN(Cc2nccn2C)CC1` (stereo unspecified) belongs 46.4%; to `CNc1nc(CNC(=O)Nc2ccccc2OC(C)C)cs1`, 32.3%; to `CN1CCN(Cc2ccccc2Oc2cncc(C(N)=O)n2)CC1`, 4.82%. Turning to `CC(C)(C)c1oc(C(N)=O)cc1CN1CCCCC(N)C1` (stereo unspecified), the INHIBITION stood at 51.8%.

For the molecule `CC(C)CCC(=O)NC(C#N)CC(C)C` (stereo unspecified), the INHIBITION turned out to be 9.91%.

For `CC1(C)CN=C(N2CCN(CC3CCCO3)CC2)S1` (stereo unspecified), the INHIBITION amounted to 25.5%. As for `Cc1cc(C)c(CNC(=O)C2CCN(c3cnccn3)CC2)c(=O)[nH]1`, the INHIBITION is given as 12.255%. Take `CCOc1ccccc1CN1CCc2nc3ccsc3c(=O)n2CC1`: the INHIBITION stood at 49.6%. To `CCn1ccnc1C1CCN(Cc2cccc(C)n2)CC1` belongs 24.2%; to `Cc1cccnc1NCCNC(=O)c1cnc(-c2cccs2)nc1O`, 14.9%; to `c1ccc(COC[C@@]23CCC[C@@H]2CN(Cc2ccccn2)C3)nc1`, -7.94%. To `Cc1cc(C)nc(NCCC(=O)Nc2ccc(Cn3cncn3)cc2)n1` belongs 55.1%; to `Cc1ncsc1CN1C[C@H](NC(=O)C2CCOCC2)[C@@H](C(C)C)C1`, 75.4%; to `C[C@H]1C[C@@H]2CCN(C(=O)c3cnccn3)C[C@H]2O1`, 7.31%. With `CC(C)c1cc(C(=O)N2CCC3(CCc4ccccc4C(=O)N3)C2)on1` (stereo unspecified), the INHIBITION is 22.45%.

With `CN1CCN(Cc2cnc3n2CCN(C(=O)c2ccncc2)C3)CC1`, the INHIBITION is 42.7%. The value for `CNC(=O)C1=NOC2(CCN(Cc3nccs3)C2)C1` (stereo unspecified) was 54.4%; that for `CC(C)CC(c1nc(-c2cnn(C)c2)no1)N1CCCCC1=O` (stereo unspecified) was 38.7%.

With `FC(F)(F)CCc1ncnn1-c1ccc2c(c1)OCO2`, the INHIBITION is listed as -147%. For `COCCn1ccc(NC(=O)Nc2cccnc2)n1`, the INHIBITION was found to be 25.3%. The value for `COCCCNC1CCCN(c2ccc(C)nn2)C1` (stereo unspecified) was -28.7%. To `Cc1cc(C)n(CC2CCCN2C(=O)c2cccc3c2OCCO3)n1` (stereo unspecified) belongs 10.85%; to `O=C(CCn1cc(Cl)cn1)N1C[C@H]2CC[C@@H](C1)N(Cc1ccccn1)C2`, -29.1%.

With `CCOC(=O)c1sc(NC(=O)C(C)C)c(C#N)c1C`, the INHIBITION amounted to 38%. The value for `Cc1cc(CN2CC[C@H]3C[C@H](c4nc(C5CC5)cs4)O[C@@H]3C2)no1` was 74.7%. The value for `CCS(=O)(=O)c1ccc2c(c1)OCCCO2` was 55.9%. To `Cc1cnn(CC(=O)N2CCCN(c3ncccc3C#N)CC2)c1` belongs -14.7%; to `CN1CC(=O)N(C2CCC2)Cc2c(NC3CCNCC3)ncnc21`, 20.9%; to `Cn1cc(C2CCCN2C(=O)CCc2cnn(-c3ccccc3)c2)cn1` (stereo unspecified), 5.03%.

Turning to `O=C(CC1CC1)NCc1cn2c(n1)CN(C(=O)c1cccnc1)CC2`, the INHIBITION is -5.69%. Turning to `CNc1cc(C2CCCNC2)nc(C)n1` (stereo unspecified), the INHIBITION turned out to be 16.4875%. To `c1cc2nccc(CC3CCCN(C4CCOCC4)CC3)c2cn1` (stereo unspecified) belongs 15.9%. The value for `CNC(=O)CCc1cc(C)nc(C2CCCCN2)n1` (stereo unspecified) was 26.3%; that for `NC(=O)c1nc2c(s1)CCN(C(=O)Nc1cccc(Cl)c1)CC2` was 80.2%.

Regarding `CCCNc1c(NC(=O)NCCOC)c(=O)oc2ccccc12`, the INHIBITION is -24.7%. `COc1ncc(C2(O)CCN(Cc3cc(F)cc(F)c3)CC2)c(OC)n1`: the INHIBITION is 39.7%.

On to `CN(C)c1nc2c(c(=O)[nH]1)CCN(C(=O)c1c[nH]c(=O)c(Cl)c1)C2`, for which the INHIBITION is given as 51.1%. The value for `c1ccc(N2CCC3(CCCN(c4ncccn4)C3)C2)nc1` (stereo unspecified) was -56.2%; that for `COc1ncccc1C(=O)Nc1cccc(C[S+](C)[O-])c1C` (stereo unspecified) was -32.2%.

Consider `CC1CCN(CCCNC(=O)c2ccc(N(C)S(C)(=O)=O)cc2Cl)CC1`, for which the INHIBITION amounted to 79.2%. The value for `CC(=O)c1ccc(N2CCCC(CO)(Cc3ccccc3F)C2)nc1` (stereo unspecified) was 50.3%. To `CCC(C)NC(=O)CCNC(=O)Nc1ccc(-n2cncn2)c(F)c1` (stereo unspecified) belongs 22.69%.

For the molecule `Cc1ccc(C2CSCCN2CC(=O)N2CCOCC2)cc1` (stereo unspecified), the INHIBITION is recorded as 15.3%. To `CN(C)C1CC2(CCN(C(=O)C3(C#N)CC3)CC2)c2ccccc21` (stereo unspecified) belongs 57.5%. The value for `Cn1nc(C2CCCN(Cc3ccc(F)c(F)c3)C2)c2nccnc21` (stereo unspecified) was 54.4%. To `CC(C)(C)c1ncc(C(=O)NCCNC(=O)c2ccc(O)cc2)s1` belongs 29.2%. `COc1ccc(-c2cnc(N(C)C)nc2C2CNCCO2)cc1` (stereo unspecified): the INHIBITION is listed as 21.7%.

Take `CCn1ccc(-c2cc(NCCCOc3cccc(C)c3)nc(C)n2)n1`: the INHIBITION is 75.9%.

For the molecule `COCc1ccc(C(=O)N2CCC(Oc3ccccc3)(C(=O)O)CC2)o1`, the INHIBITION was -11.6%. As to `CSc1ccc(C(=O)N2CCOCC2c2c(C)n[nH]c2C)o1` (stereo unspecified), the INHIBITION is 57.45%. The value for `CC(C)n1nc2c(cc1=O)CN(Cc1nnc(C3CC3)o1)CC2` was -25.9%; that for `CCOC(=O)[C@@H]1[C@@H](c2ccccc2)CN2CCNC[C@H]12` was 50.2%; that for `CN(C)C(=O)[C@@H]1C[C@@H]2CCN(Cc3nccs3)C[C@@H]2O1` was 19.9%. For `CCc1cnc(CN(C)C(=O)NC2CCN(C)C2=O)s1` (stereo unspecified), the INHIBITION came to 68.2%. The value for `CNS(=O)(=O)c1ccc(CNC(=O)N(C)CC(C)C)cc1` was 18.3%; that for `CCOC(=O)C1(NCC(=O)Nc2cc(C)ccc2OC)CCCC1` was -35%.

As to `CC(=O)NCCNc1nccc(CCC(F)(F)F)n1`, the INHIBITION stood at -41.8%. The value for `COc1ccc(-c2cc(CNc3ncnc4c3CCNCC4)no2)cc1` was 94.1%; that for `Cc1cccc(CN2C[C@@H]3OCCN(S(=O)(=O)N(C)C)[C@@H]3C2)c1` was -7.94%. `Cc1cc(CNC(=O)NCCC(=O)N2CCCc3ccccc32)no1`: the INHIBITION is recorded as 17.1%. The value for `Cc1cc(C(=O)N2CCCC(C)C2)ccc1NCc1nc(C(C)C)no1` (stereo unspecified) was 18.2%.

Regarding `O=C(c1cc[nH]n1)N1CCCC1c1cc(Nc2ccccn2)n[nH]1` (stereo unspecified), the INHIBITION came out at -20.2%. The value for `CCOC1CC2(CCN(Cc3cccn3C)CC2)C1` was 29%. To `CC(=O)N1CCCN(C(=O)NCc2cccnc2OC(C)C)CC1` belongs -40.2%; to `COCCNc1nc(NCCc2ccccc2)nc2nccnc12`, -14.9%. On to `COc1ncc(CN2CC[C@@](C)(O)[C@H](Oc3cccc(F)c3)C2)cn1`, for which the INHIBITION is 37.9%. The value for `Cc1cc(C)n(C2CN(C(=O)Cn3c(C)cc(=O)c4ccccc43)C2)n1` was 29.1%; that for `O=C(O)c1cc(-c2ccc3c(c2)OCO3)cc(S(=O)(=O)NC2CC2)c1` was 8.74%; that for `CC(Cn1cncc1-c1cnn(C2CCCCC2)c1)N1CCCCC1` (stereo unspecified) was -1.9%. As to `CS(=O)(=O)NC[C@]12COC[C@H]1CN(Cc1ccc3c(c1)OCO3)C2`, the INHIBITION was 38.5%. `O=C(c1cnoc1)N1CCC[C@]2(C[C@@H](Oc3ccccn3)CO2)C1`: the INHIBITION was determined as -27.9%. For the molecule `Cc1nc(CN2C[C@@H]3COC[C@]3(COCC(=O)N(C)C)C2)cs1`, the INHIBITION is on record as 43.1%. `COc1cc(Br)c(CNC(C)c2nnc3n2CCC3)cc1OC` (stereo unspecified): the INHIBITION was 47.1%. `O=C(NCCCn1cccn1)N1CCCC1c1ccsc1` (stereo unspecified): the INHIBITION was 28.6%. The value for `Cc1csc(CN2C[C@@H]3COC[C@]3(COCC(=O)N(C)C)C2)n1` was -2.35%.

With `COc1ccnc(NC(=O)CSCc2cccnc2)c1`, the INHIBITION was determined as 36.9%. Consider `CC(C)CN1CCC(c2nc3ccc(NC(C)C)cn3n2)CC1`, for which the INHIBITION stood at 30.3%. The value for `O=C(C1CC=CC1)N1CC[C@@H](O)[C@H]1Cc1cccnc1` was 43%; that for `CCc1nc(C2CCCN(C(=O)c3ccc4[nH]cnc4c3)C2)no1` (stereo unspecified) was 5.7%; that for `CCc1ccc(C(=O)N2CCN(Cc3ccc(F)cc3)CC2)s1` was 68.5%. With `COc1cccc(CNCc2nnc3n2CC(C(F)(F)F)CC3)c1` (stereo unspecified), the INHIBITION was found to be 45.1%. The value for `CCOc1ccccc1C(=O)NC(CC(=O)O)c1cccs1` (stereo unspecified) was 13.3%; that for `COc1ccc(OCCN2CCC(c3ccnn3CCO)CC2)cc1` was 11.4%. `CC(C)NC(=O)c1ccc2nnc(C3CN(C)CCN3C)n2c1` (stereo unspecified): the INHIBITION amounted to -37.9%. On to `Cn1cccc1C(=O)COc1ccc(S(N)(=O)=O)cc1`, for which the INHIBITION worked out at -55.3%. In the case of `CC(=O)NCc1cc(-c2cccs2)n(C2CCCC2)n1`, the INHIBITION was found to be 1.74%. The value for `CCN(CC)CCNC(=O)CCc1c(C)nn(-c2cccc(Cl)c2)c1C` was 48%.
